# TDP1 cell CPT – DT40-hTDP1 cell growth loss with CPT; chicken DT40 Tdp1-/-;hTDP1 cells + 20 nM CPT, ATP luminescence, 48 h; 420,000 tested, 12% active; Potency, µM (doses to about 46.2 µM), inactives show at the top dose activity change, negative = growth inhibition, actives largely listed as inhibitors; also: potency is read from the fitted curve at half-maximal effect; nearly all actives have a fitted effect of over 55% in size
#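 Cell growth measured by CellTiter-Glo luminescence after a minimum 48 h, 37 C compound exposure with 20 nM CPT in Tdp1-knockout DT40 cells stably expressing hTDP1, seeded 400/well; qHTS titration format.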
# TDP1 cell noCPT – qHTS for Inhibitors of human tyrosyl-DNA phosphodiesterase 1 (TDP1): qHTS in cells in absence of CPT. AID 686978, 2013. 420,000 tested, 15% active. Potency, µM (series often up to 46.2 µM), inactives show at the highest dose activity change, negative = growth inhibition, actives largely listed as inhibitors. DT40 Tdp1-/- hTDP1 cells, no CPT, ATP luminescence, 48 h; also: potency is read from the fitted curve at half-maximal effect; nearly all actives have a fitted effect of over 55% in size
#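 Camptothecin absent (DMSO only). Human TDP1-complemented DT40 knockout cells, 400 cells/well, 37 °C for minimum 48 hr; ATP measured via CellTiter-Glo, 30 min dark incubation, luminescence.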
# HT1080 IDH1KD tx – toxicity to HT-1080 IDH1 knockdown cells (counter line) | HT-1080 IDH1 knockdown viability, ATP luminescence, 48 h | Potency, µM (doses to about 46.1 µM), inactives show at the highest dose activity, negative = toxicity, actives largely listed as cytotoxic | 360,000 tested, 2% active;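 also: potency is read from the fitted curve at half-maximal effect; 0% = DMSO wells and -100% = cell-free medium wells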
#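 Viability of IDH1-knockdown HT-1080 fibrosarcoma cells was assessed by CellTiter-Glo after 48 h at 37 °C with titrated compound; concentration-effect curves were classified by fit quality and response size.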
# IL-1B inflam inh – blocks inflammasome-driven IL-1 beta release | 360,000 tested, 4.7% active | activity change, % at 57.5 µM | THP-1 LPS/ATP IL-1B secretion, AlphaLISA, 16 h; stronger effect = lower value; in the data active = activity change below about -50%; inconclusive = mostly about -30% to -49%
#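 Secreted IL-1B measured by AlphaLISA bead assay after 16 h compound exposure of THP-1 cells; compounds (final up to 57.5 uM) added 1 h before LPS (250 ng/mL) and ATP (1.25 mM) stimulation; lower signal means less secretion.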
# HT1080NT lethal – kills 2HG-producing HT-1080-NT fibrosarcoma cells; HT-1080-NT fibrosarcoma viability, CellTiter-Glo ATP luminescence, 48 h; AID 686970; Potency, µM (doses to about 46.1 µM), for inactives: at the top dose activity, negative = less viability, actives largely listed as cytotoxic; 360,000 tested, 1.6% active;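 also: NT is the 2HG producing partner of a matched IDH1 knockdown line; potency is read from the fitted curve at half-maximal effect; 0% = DMSO-treated cells and -100% = media-only wells without cells; nearly all actives have a fitted effect of over 55% in size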
#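 HT-1080-NT; 750 cells/well; 5% FBS RPMI; 48 h compound, 37 degrees C; CellTiter-Glo luminescence; curve fitting and curve-class assignment.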
# * hit, by the source's call; ? = inconclusive; / = no result given; [ ] = remark or other dose. Most compounds without a hit are left out; they make up all but 19% or so of the library. Unless noted, calls follow the shape of the dose curve; as a rule, active = well fitted curve in the direction sought with a large enough effect; inconclusive = small, poorly fitted or top-dose-only effect, or another doubt; inactive = no such curve, though single readings can be large; an effect the other way counts as inactive or inconclusive. Unless noted, % is scaled to controls: 0 for no effect and ±100 for the full control effect.
SMILES,TDP1 cell CPT,TDP1 cell noCPT,HT1080 IDH1KD tx,IL-1B inflam inh,HT1080NT lethal
CC1CCN(C(=O)C2CCCN(c3ncnc4c3nc3n4CCCCC3)C2)CC1 (configuration not stated),?,?,6%,14,-1%
CCOc1ccc(CCNC(=O)CCn2c(=O)c3cccn3c3cccnc32)cc1,5%,-25%,/,/,/
COc1cc(/C=C(\C#N)C(=O)NC2CCCCC2C)ccc1OS(=O)(=O)c1ccc(C)cc1 (configuration not stated),?,16µM*,?,-103*,?
O=C(CCCn1c(=S)[nH]c2cc3c(cc2c1=O)OCO3)N1CCN(c2ccc(Cl)cc2)CC1,?,18µM*,-17%,-25,-9%
COc1c(S(=O)(=O)N2CCCCC2)ccc2c(S(=O)(=O)N3CCCCC3)cccc12,16µM*,23µM*,6%,-23,7%
O=C1NC[C@H](CC2CCCCC2)N(CCc2cccc3ccccc23)C1=O,?,16µM*,-3%,-19,-4%
COC(=O)C1=CN(c2ccc3c(c2)OCO3)C(N)=C(C#N)C1c1ccccc1 (configuration not stated),5.2µM*,5.8µM*,12µM*,-19,18µM*
COc1cc2c(cc1OC)CN(C(=O)CCCN1C(=O)c3ccccc3C1=O)CC2,-11%,-17%,-7%,45,5%
CCCNC(=O)C1(C)CCCN(Cc2ccc3ccccc3c2)C1 (configuration not stated),?,23µM*,?,0,0%
Cc1nc2c(c(SCC(=O)Nc3ccccc3C(F)(F)F)n1)CCC2,?,21µM*,/,/,/
CCOc1ccc(CCNC(=O)CS(=O)Cc2nc(-c3ccc(OC)cc3)oc2C)cc1OCC (configuration not stated),?,?,0%,-6,-2%
CCN(CC)CCCNc1ccc(-c2nnc(-c3ccc(OCC(C)C)cc3)o2)cn1,2.9µM*,2.9µM*,?,-51*,-8%
CCN(CC)C(=O)CN1C(=O)c2cccc3cccc1c23,-9%,-22%,18%,11,17%
CC1CN(Cc2c(O)ccc3c2oc(=O)c2ccccc23)CC(C)O1 (configuration not stated),15µM*,15µM*,-7%,-14,?
Cc1ccc(C(=O)NC2CCCCC2)cc1S(=O)(=O)N1CCCC1,-13%,0%,0%,0,3%
CC(C)CN1C(=O)NC(NS(=O)(=O)c2ccc(N)cc2)(C(F)(F)F)C1=O (configuration not stated),-25%,-23%,22%,8,11%
CCN(CC)C1CCN(C(=O)c2cc(COc3ccccc3SC)on2)C1 (configuration not stated),-12%,1%,-1%,0,-3%
Cc1ccc(NC(=O)Cc2nnc(SCC(=O)NC3=NCCS3)n2C)cc1,?,?,6%,17,-2%
CCC(Sc1nc2ncccc2[nH]1)C(=O)NC1CCCC1 (configuration not stated),0%,0%,6%,12,4%
COc1ccccc1C(=O)Nc1ccc2nc(N3CCC(C)CC3)cc(C)c2c1,?,16µM*,/,/,/
Cn1c2ccccc2c2cnn(CC(=O)Nc3ccccc3C(F)(F)F)c(=O)c21,-3%,-9%,/,/,/
c1cncc(OC2CCN(Cc3ccc4c(c3)CN(Cc3ccc5c(c3)OCO5)CCO4)CC2)c1,-12%[9.04 µM],?,/,/,/
C[C@@H]1O[C@@H](OC[C@@H]2O[C@H](Oc3c(-c4ccc(O)cc4)oc4cc(O)cc(O)c4c3=O)[C@@H](O)[C@H](O)[C@H]2O)[C@H](O)[C@H](O)[C@H]1O,-2%,8%,8%,43,11%
CCOc1ccc(CCNC(=O)c2cc3cc4ccc(OC)cc4nc3s2)cc1OCC,-45%,?,/,/,/
N#C/C(=C\c1cccnc1)C(=O)Nc1cccc(Cl)c1,-26%,-21%,-1%,-1,-10%
SMILES,TDP1 cell CPT,TDP1 cell noCPT,HT1080 IDH1KD tx,IL-1B inflam inh,HT1080NT lethal
O=C(Nc1cccc2[nH]ncc12)c1ccc(F)cc1,?,7.3µM*,1%,6,4%
Cc1cc(NC(=O)CSc2nnc3c4c(C)c(C)sc4ncn23)no1,?,18µM*,19%,54,2%
CC1(C)CC(NC(=O)C2CCC(=O)N(Cc3ccccc3F)C2)CC(C)(C)C1 (configuration not stated),?,?,0%,2,9%
Cc1ccc(SCC(=O)N2CCN(c3ccccn3)CC2)cc1,-29%,-12%,-9%,23,6%
CNCc1ccccc1Sc1cc(O)ccc1O,1.8µM*,3.7µM*,?,-100*,?
CCc1ccc(NC(=O)c2ccc3c(c2)CCN3S(C)(=O)=O)cc1,?,26µM*,-18%,-23,-11%
CCO[C@H]1OC(C(=O)NCc2nc3ccccc3[nH]2)=C[C@@H](c2cn(C(C)=O)c3ccccc23)[C@@H]1CCCO,?,18µM*,-9%,-14,-9%
Cc1ccc(S(=O)(=O)N(C)c2ccccc2C(=O)N2CCOCC2)cc1,0%,-12%,0%,1,-2%
O=C(CN(CCc1ccccc1)S(=O)(=O)c1ccc(Br)cc1)NCc1ccc(Cl)cc1,-18%,-11%,/,/,/
CC(=O)N(C)c1ccc(/C=C2\C=Cc3ccccc32)cc1,6.3µM*,7.1µM*,/,/,/
CC1(C)C(/C=C/C=C/C=C/C=C2\N(CCCCS(=O)(=O)O)c3ccc4ccccc4c3C2(C)C)=[N+](CCCCS(=O)(=O)[O-])c2ccc3ccccc3c21,-4%,-3%,-28%,-77*,-29%
O=c1c2ccccc2sn1-c1ccccc1,2.6µM*,2.9µM*,16µM*,-101*,?
